From PubChem BioAssay (Tox21)
Activity calls are given as the source filed them. Calls follow the shape of the full dose curve.

Each compound was assayed against Muscarinic acetylcholine receptor M1 (Homo sapiens) (UniProt P11229) (assay: Cholinergic receptor muscarinic 1 (CHRM1) small molecule agonists, cell-based qHTS assay (AID 1963589; also: nearly all actives have a fitted effect of over 35% in size)). Conditions: CHRM1-CHO cells, agonist mode, calcium flux fluorescence; series mostly up to 76.8 µM; activation: at the top concentration.
Sequence of Muscarinic acetylcholine receptor M1 (Homo sapiens) (P11229 whole entry, looked up): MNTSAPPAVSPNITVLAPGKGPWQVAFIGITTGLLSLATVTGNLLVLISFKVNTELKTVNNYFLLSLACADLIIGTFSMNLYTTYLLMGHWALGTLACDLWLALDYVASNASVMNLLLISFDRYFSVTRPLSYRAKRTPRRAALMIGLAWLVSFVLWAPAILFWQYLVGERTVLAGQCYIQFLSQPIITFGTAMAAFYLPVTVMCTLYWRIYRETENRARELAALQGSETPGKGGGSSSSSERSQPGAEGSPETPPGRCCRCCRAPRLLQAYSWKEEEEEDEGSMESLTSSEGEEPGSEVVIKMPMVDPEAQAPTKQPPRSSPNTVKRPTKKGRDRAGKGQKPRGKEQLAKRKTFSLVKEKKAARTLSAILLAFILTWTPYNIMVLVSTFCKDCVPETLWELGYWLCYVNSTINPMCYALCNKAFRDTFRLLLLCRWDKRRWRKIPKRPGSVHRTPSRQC
From the text: National Center for Advancing Translational Sciences [NCATS]
Division of Preclinical Innovation [DPI]
U.S. Environmental Protection Agency [EPA]
National Institutes of Environmental Health Sciences [NIEHS]
National Toxicology Program [NTP]
U.S. Food and Drug Administration [FDA]
The CHRM1 is a muscarinic receptor. This receptor plays a crucial role in learning and memory processes and has long been identified as a promising therapeutic target for the improvement of cognitive decline in Alzheimer's disease (AD). The CHRM1-CHO cell line stably expressing human muscarinic acetylcholine receptor M1 (CHRM1) can be used for screening agonists and antagonists of interactions between CHRM1 and its ligands. The CHRM1-CHO Calcium Flux Assay is a homogeneous fluorescence-based assay for detecting the intracellular calcium level using FDSS kinetic plate reader system.
CHRM1-CHO cells were dispensed at 1000 cells/3uL/well in 1536-well black-clear bottom plates using a Multidrop Dispenser. After the assay plates were incubated at a 37 C/5% CO2 incubator for 18 h, 3 uL of Dye Loading Buffer was transferred to the assay plate by a Flying Reagent Dispenser. The assay plates were incubated at 37 C for 1h. For agonist mode, 23 nL of compounds dissolved in DMSO, positive controls or DMSO only was transferred to the assay plate by a pin tool. […] Each test compound was measured at 15 concentrations in three independent runs.
% is scaled to controls: 0 for no effect and ±100 for the full control effect.

Compound	activation	Potency
CC[C@H]1CC[C@H](NCc2cc3c(cc2OC)[C@H]2C[C@H]2C(=O)N3C)[C@H](c2ccccc2)N1	-1.57% (inactive)	
CCCOC(OCCC)OCCC	-0.0948% (inactive)	
CC(O)CC(C)O (stereo not given)	-0.0365% (inactive)	
CCCCC[C@H](O)/C=C/[C@H]1[C@H](O)CC(=O)[C@@H]1C/C=C\CCCC(=O)O	9.17% [at 35.3 µM] (inactive)	
COc1cccc2c1C(=O)c1c(O)c3c(c(O)c1C2=O)C[C@@](O)(C(=O)CO)C[C@@H]3O[C@H]1C[C@H](N)[C@H](O[C@@H]2CCCCO2)[C@H](C)O1	0% [at 35.3 µM] (inactive)	
CC1(C)CC(=O)CC(C)(C)N1	0.405% (inactive)	
CCCCC(CC)COCCCN (stereo not given)	1% (inactive)	
COc1cc(Cc2cnc(N)nc2N)cc(OC)c1OC		inactive
Cc1nc(Nc2ncc(C(=O)Nc3c(C)cccc3Cl)s2)cc(N2CCN(CCO)CC2)n1	-0.0223% [at 35.3 µM] (inactive)	
Nc1ccc(Oc2ccc(N)c(N)c2)cc1	0.113% (inactive)	
Cc1cccc(OCCOc2cccc(C)c2)c1	0.152% (inactive)	
O=[N+]([O-])c1cccc(S(=O)(=O)O)c1	-0.0507% (inactive)	
CCCCCCCCCCCCCCCC(=O)OCC	-0.0265% (inactive)	
CC1=C(C(=O)O)N2C(=O)[C@@H](NC(=O)[C@H](N)C3=CCC=CC3)[C@H]2SC1	-0.163% [at 35.3 µM] (inactive)	
OCc1cc(C(O)CNCCCCCCOCCCCc2ccccc2)ccc1O (stereo not given)	3.17% [at 35.3 µM] (inactive)	
O=C(O)/C=C/c1ccc(O)c(O)c1	6.6% (inactive)	
Cc1ccc(OC(=O)CC(C)C)cc1	-0.288% (inactive)	
O=[N+]([O-])C1(Br)COCOC1	14.1% (inactive)	
COc1cc(Nc2c(C#N)cnc3cc(OCCCN4CCN(C)CC4)c(OC)cc23)c(Cl)cc1Cl	-0.209% [at 35.3 µM] (inactive)	
NC1(c2ccc(-c3nc4ccn5c(=O)[nH]nc5c4cc3-c3ccccc3)cc2)CCC1	-0.0461% [at 35.3 µM] (inactive)	

Compound	activation	Potency
COc1cc2nc(N(C)CCCNC(=O)C3CCCO3)nc(N)c2cc1OC (stereo not given)	0.0222% [at 35.3 µM] (inactive)	
N#CCCNCCC#N	-0.0104% (inactive)	
CCCCCC=CCC=CCCCCCCCC(=O)OCC	0.581% [at 35.3 µM] (inactive)	
S=c1nccc[nH]1	3.09% (inactive)	
CCO[Si](CCCS)(OCC)OCC	-0.0297% (inactive)	
NC(N)=NS(=O)(=O)c1ccc(N)cc1	0.136% [at 35.3 µM] (inactive)	
CCCC(=O)O[C@]1(C(=O)COC(=O)CC)CC[C@H]2[C@@H]3CCC4=CC(=O)CC[C@]4(C)[C@H]3[C@@H](O)C[C@@]21C	5.7% [at 15.8 µM] (inactive)	
Fc1ccc(C(c2ccc(F)cc2)N2CCNCC2)cc1	-0.758% [at 35.3 µM] (inactive)	
C=C[C@](C)(O)CC[C@@H]1[C@@]2(C)CCCC(C)(C)[C@@H]2CC[C@@]1(C)O	2.2% (inactive)	
C=CCCCCCCC=C	1.36% (inactive)	
CCCCCC1Nc2cc(C(F)(F)F)c(S(N)(=O)=O)cc2S(=O)(=O)N1 (stereo not given)	-0.476% [at 35.3 µM] (inactive)	
CC(=O)c1ccc([N+](=O)[O-])cc1	-2.58% (inactive)	
CCOC(=O)CC(=O)c1ccccc1	5.71% (inactive)	
Nc1ccc(N)c([N+](=O)[O-])c1	-0.259% (inactive)	
O=C(Nc1cccc(C(F)(F)F)c1)c1cc(Br)cc(Br)c1O	4.73% (inactive)	
C[C@@H](c1ncncc1F)C(O)(Cn1cncn1)c1ccc(F)cc1F (stereo not given in full)	0.0066% [at 35.3 µM] (inactive)	
COc1ccccc1N1CCN(CC(O)COc2cccc3ccccc23)CC1 (stereo not given)	4.82% [at 35.3 µM] (inactive)	
COC(=O)[C@H]1[C@H]2C[C@@H]3c4[nH]c5cc(OC)ccc5c4CCN3C[C@H]2C[C@@H](OC(=O)/C=C/c2ccc(O)c(OC)c2)[C@@H]1OC	0% [at 35.3 µM] (inactive)	
CCN1CCN(C(=O)N[C@@H](C(=O)N[C@@H]2C(=O)N3C(C(=O)O)=C(CSc4nnnn4C)CS[C@H]23)c2ccc(O)cc2)C(=O)C1=O	0.272% [at 35.3 µM] (inactive)	
CCCCC(CC)COC(=O)c1ccccc1C(=O)O (stereo not given)	-1.14% (inactive)	
